This assay is described as follows: NCI Yeast Anticancer Drug Screen. Data for the rad18 strain (AID 177). Particulars: S. cerevisiae rad18 mutant growth inhibition, hits give high values. As for the experimental part: Growth inhibition of yeast strains with defined genetic alterations is measured as a screen for potential anti-cancer activity. Selected strains with alterations in DNA damage repair or cell cycle control were exposed to compounds and growth inhibition was measured relative to vehicle treated controls. The strain used in this assay is rad18

Compounds without any hit were thinned out: in the full panel of roughly 79,000, 15% have a hit. A number with no mark means an inactive call. Active and inactive are the calls of the source. Cut-off read from the data, not from the text of the source: active = growth inhibition above about 70%; inactive = the rest.

Results on eight compounds are retold here after PubChem BioAssay (NCI).

Take `C[CH2][Sn]([CH2]C)([O]S(C)(=O)=O)[O]S(C)(=O)=O`: the growth inhibition by setting is: (at 1.2 µM) -28%; (at 3.7 µM) -19%; (at 11.0 µM) -13%; (at 33.0 µM) -15%; (at 100.0 µM) 25%.
In the case of `Oc1ccc(Cl)cc1Cc1ccccc1`, the growth inhibition runs as follows: (at 1.2 µM) -71%; (at 3.7 µM) -30%; (at 11.0 µM) 54%; (at 33.0 µM) 95% (active); (at 100.0 µM) 97% (active).
`O=C1C=CC(=O)C1(Br)Br`: the growth inhibition is 15% (at 1.2 µM); 40% (at 3.7 µM); 77% (active) (at 11.0 µM); 95% (active) (at 33.0 µM); 99% (active) (at 100.0 µM).
Take `O=C(O)CCCOc1cc(Cl)c(Cl)cc1Cl`: the growth inhibition (at 1.2 µM) was -33%; the growth inhibition (at 3.7 µM) was -21%; the growth inhibition (at 11.0 µM) is -7%; the growth inhibition (at 33.0 µM) is 41%; the growth inhibition (at 100.0 µM) is 77% (active).
For `Cc1cc[n+](C2=C(Nc3cccc(C(F)(F)F)c3)C(=O)c3ccccc3C2=O)cc1`, in that order: 2%, -1%, 3%, 2% and 5%.
For `Nc1ccccc1C(=O)OCCc1ccccc1`, in that order: -58%, -22%, -29%, -24% and 87% (active).
On to `CCN(CC)CCBr`, for which the growth inhibition runs as follows: (at 1.2 µM) 17%; (at 3.7 µM) 54%; (at 11.0 µM) 86% (active); (at 33.0 µM) 92% (active); (at 100.0 µM) 96% (active).
On the same counts, the results for `COC(=O)c1c(C)ccc2c(O)c3c(cc12)C(=O)c1c2c(cc(O)c1C3=O)C1(C)OC(C)(O2)C(O)C(N(C)C)C1O` (stereo not given) are 1%, 25%, 80% (active), 95% (active) and 88% (active).
